HT1080-NT tox: kills 2HG-producing HT-1080-NT fibrosarcoma cells; 360,000 compounds, 1.6% hits; Potency, µM (doses to about 46.1 µM), hits mostly cytotoxic; HT-1080-NT fibrosarcoma viability, CellTiter-Glo ATP luminescence, 48 h;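 further: NT is the 2HG producing partner of a matched IDH1 knockdown line; nearly all actives have a fitted effect of over 55% in size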
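Viability of the 2HG-overproducing fibrosarcoma line after 48 hours of compound exposure at 37 degrees C was determined by luminescence with CellTiter-Glo, and concentration-effect curves were then fitted and categorized.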
KB-3-1 tox: KB-3-1 parental cell cytotoxicity; AID 1347075; KB-3-1 viability, CellTiter-Glo ATP luminescence, 72 h; 400,000 compounds, 1.4% hits; Potency, µM (series often up to 46.1 µM), hits mostly cytotoxic; further: nearly all actives have a fitted effect of over 60% in size
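Cells are dispensed, compounds pinned in, plates held at 37 °C for 72 h, then CellTiter-Glo is added and luminescence read after 10 minutes. Cell line: parental KB-3-1 in phenol-red-free DMEM, 10% FBS.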
KB-V1 cytotox: kills drug-selected multidrug resistant KB-V1 cells; 400,000 compounds, 3.4% hits; Potency, µM (highest dose often 46.1 µM), most hits filed as cytotoxic; KB-V1 MDR cells viability, CellTiter-Glo, 72 h; AID 1347076; further: nearly all actives have a fitted effect of over 60% in size
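KB-V1, DMEM (no phenol red) + 10% FBS; cpd pin-transferred, titration series; 72 h, 37 degrees C; CellTiter-Glo, luminescence. Data normalized, curve-fit.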
MCF10A rereplic: DNA re-replication induction in MCF 10a cells; MCF 10A DNA re-replication, Hoechst nuclear intensity, 48 h; Potency, µM (titrated, usually from 46.1 µM), actives largely listed as activators; 350,000 compounds, 2.9% hits; further: nearly all actives have a fitted effect of over 50% in size
HT1080 IDH1KD tx: HT-1080 IDH1 knockdown cell toxicity (counter line); 360,000 compounds, 2% hits; AID 686971; Potency, µM (doses to about 46.1 µM), usual class: cytotoxic; HT-1080 IDH1 knockdown viability, ATP luminescence, 48 h
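Viability of IDH1-knockdown HT-1080 fibrosarcoma cells was assessed by CellTiter-Glo after 48 h at 37 °C with titrated compound; concentration-effect curves were classified by fit quality and response size.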
SW480 rerep: inducers of DNA re-replication in SW480 colon cancer cells. SW480 DNA re-replication, Hoechst DNA content imaging, 48 h. Potency, µM (doses to about 46.1 µM), actives largely listed as activators. 340,000 compounds, 1.8% hits; further: nearly all actives have a fitted effect of over 55% in size
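Image-based read-out: total Hoechst fluorescence of nuclei (405 nm excitation, 500-530 nm emission), with hits raising the fraction of high-intensity nuclei. SW480 colon cells incubated 48 hr with compounds at 37 C.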
Each line names hits and unclear results; the compound was inactive in the other large screens. Most compounds without a hit are left out; they make up all but 8% or so of the library. The call rests on the fitted dose curve; in most records, active means well fitted curve in the direction sought with a large enough effect; inconclusive means small, poorly fitted or top-dose-only effect, or another doubt; inactive means no such curve, though single readings can be large; an effect the other way counts as inactive or inconclusive.

CCN(CC)C(=O)/C(Cl)=C(\C)OP(=O)(OC)OC	none (no result: HT1080-NT tox, KB-3-1 tox, KB-V1 cytotox, HT1080 IDH1KD tx)
O=S(=O)(c1ccc(F)c(F)c1F)N1CCN(c2ncnc3sccc23)CC1	KB-3-1 tox inconclusive, KB-V1 cytotox 2.3µM, MCF10A rereplic inconclusive, SW480 rerep inconclusive
C[N+](C)(C)c1ccccc1	none
Cc1ccc(O)c(C(=O)c2cc(C(=O)NCc3ccccc3)c(=O)n(Cc3ccccc3)c2)c1	none
O=C(CCC(=O)N1C[C@H]2C[C@@H](C1)c1cccc(=O)n1C2)NCc1ccc(F)cc1	SW480 rerep inconclusive
COc1ccc(C(=O)N2CCC3(CC2)OCCO3)cc1	none
COc1ccc(S(=O)(=O)Nc2ccc(F)cc2)cc1N(C)S(=O)(=O)c1ccc(Cl)cc1	HT1080-NT tox inconclusive, KB-3-1 tox inconclusive, KB-V1 cytotox inconclusive, MCF10A rereplic inconclusive, HT1080 IDH1KD tx inconclusive
CC(=Nc1ccc2c(c1)CCC2)c1c(O)n(-c2ccccc2)c(=O)[nH]c1=O	MCF10A rereplic inconclusive
COc1ccc(-n2cnc3cc(C(=O)N4CCC5(CC4)OCCO5)ccc32)cc1	HT1080-NT tox inconclusive, KB-3-1 tox 15µM, KB-V1 cytotox inconclusive, MCF10A rereplic inconclusive, HT1080 IDH1KD tx 16µM, SW480 rerep inconclusive
CC(=O)OC1CC[C@]2(C#N)[C@H]3CC[C@]4(C)[C@H](C5C=CC(=O)O5)CCC4(O)C3CCC2(O)C1 (some centres undefined)	HT1080-NT tox 26µM, KB-3-1 tox inconclusive, KB-V1 cytotox inconclusive, MCF10A rereplic inconclusive, HT1080 IDH1KD tx 15µM
O=C(O)CSC(=S)N1CC2CC(C1)c1cccc(=O)n1C2 (centres undefined)	none
CCOc1ccc2c(c1)c(C(C)=O)c(C)n2Cc1ccco1	none
COc1ccc(C=C2C(=O)N(C)C(=O)N(C)C2=O)cc1COc1ccc(NC(C)=O)cc1	HT1080-NT tox inconclusive
CCOC(=O)c1c(-n2c(C)cc(C=C3C(=O)NC(=S)NC3=O)c2C)sc2c1CCCC2	HT1080-NT tox inconclusive, KB-3-1 tox inconclusive, MCF10A rereplic 18µM, HT1080 IDH1KD tx inconclusive, SW480 rerep inconclusive
CCOC(=O)c1c(-n2c(C)cc(/C=C3/C(=O)NC(=O)N(CC)C3=O)c2C)sc2c1CCCC2	KB-V1 cytotox inconclusive
O=c1c2ccccc2nc(C[n+]2ccccc2)n1-c1cccc(C(F)(F)F)c1	none
COc1cc(-c2ccc(N)c(OC)c2)ccc1N	none
C=C1C(=O)O[C@@H]2C[C@@H](C)[C@@H]3C=CC(=O)[C@@]3(C)[C@@H](O)[C@H]12	HT1080-NT tox 1.5µM, KB-3-1 tox inconclusive, MCF10A rereplic 0.92µM, HT1080 IDH1KD tx 0.58µM, SW480 rerep inconclusive
CC1N(C)c2cc(NC(=O)c3ccco3)c(P(=O)(Nc3ccc([N+](=O)[O-])cc3)N3CCOCC3)cc2C1(C)C (centres undefined)	HT1080-NT tox inconclusive, KB-3-1 tox inconclusive, MCF10A rereplic inconclusive, HT1080 IDH1KD tx 10µM
COC(=O)C1=C(c2c(C)noc2C)C[C@@H]2CC[C@H]1N2C(=O)NCCOc1ccccc1Cl	none
COC(=O)C1=C(c2ccc(S(C)(=O)=O)cc2)C[C@@H]2CC[C@H]1N2C(=O)NCCNC(C)=O	none
COc1ccc(N2CCN(Cc3nc4ccccc4[nH]3)CC2)cc1	none
COc1ccccc1CNc1nc(NCc2ccccc2SC)c2sccc2n1	HT1080-NT tox inconclusive, KB-3-1 tox inconclusive, KB-V1 cytotox inconclusive, HT1080 IDH1KD tx 18µM (no result: MCF10A rereplic, SW480 rerep)
O=C(C1CC1)N1CCC(c2nc(-c3ccc(S(=O)(=O)N4CCCC4)cc3)no2)CC1	KB-V1 cytotox inconclusive, HT1080 IDH1KD tx inconclusive
COc1ccccc1N1CCN(Cc2c(F)cccc2F)CC1	KB-V1 cytotox 15µM
CCN1c2nc3ccccn3c(=O)c2CC2(C(=O)N(C)C(=O)N(C)C2=O)C1C (centres undefined)	KB-V1 cytotox 16µM
Cc1ccc(C(=O)Nc2ccc(Cl)cc2C(=O)c2ccccc2)cc1	KB-V1 cytotox 21µM
COc1cc(-c2ccc(=O)[nH]n2)ccc1OC(F)F	KB-3-1 tox 0.46µM, KB-V1 cytotox 0.052µM, MCF10A rereplic inconclusive
C[C@]12CCC3C(CCC4=C/C(=N/OCC(=O)NC(CCC(N)=O)C(=O)O)CC[C@@]43C)C1CCC2O (some centres undefined)	none
CN(C)C(=O)Oc1ccnc2cc(Cl)ccc12	none
CCC(c1nnnn1-c1ccc(OC)cc1)N1CCC(n2c(=O)[nH]c3ccccc32)CC1 (centres undefined)	none (no result: MCF10A rereplic, SW480 rerep)
O=C(CC1CCCCC1)N1CCC(c2nc(-c3ccc(S(=O)(=O)N4CCCC4)cc3)no2)CC1	KB-V1 cytotox 15µM, MCF10A rereplic inconclusive, SW480 rerep inconclusive
CC1=CC2OC3CC4OC(=O)C=CC=CC(=O)OCCC(C)C(O)C(=O)OCC2(CC1O)C4(C)C31CO1 (centres undefined)	HT1080-NT tox 0.21µM, KB-3-1 tox 0.15µM, KB-V1 cytotox 0.52µM, SW480 rerep inconclusive (no result: HT1080 IDH1KD tx)
CC(NS(C)(=O)=O)c1nnc2n1-c1ccc(Br)cc1C(c1ccccc1Cl)=NC2 (centres undefined)	none
COc1cccc(CCNCc2c(F)cccc2F)c1	none
Nc1ccc(N2CCN(Cc3ccccc3Cl)CC2)c(Cl)c1	KB-3-1 tox inconclusive, MCF10A rereplic 21µM
CCCC(=O)NC(Oc1ccc(Cl)cc1Cl)C(Cl)(Cl)Cl (centres undefined)	none
CCC(=O)Nc1ccc(C(=O)OCc2ccccc2Cl)cc1	KB-V1 cytotox 15µM, MCF10A rereplic inconclusive
CC(=O)OC1(C)CC(C)C(=O)C(C(O)CC2CC(=O)NC(=O)C2)C1 (centres undefined)	HT1080-NT tox 1.6µM, KB-3-1 tox inconclusive, KB-V1 cytotox inconclusive, HT1080 IDH1KD tx 0.13µM
COc1ccc(C(c2nnnn2-c2ccc3c(c2)OCCO3)N2CCC(n3c(=O)[nH]c4ccccc43)CC2)cc1 (centres undefined)	HT1080-NT tox 18µM, KB-3-1 tox inconclusive, KB-V1 cytotox inconclusive, HT1080 IDH1KD tx 15µM (no result: MCF10A rereplic, SW480 rerep)
O=C(C1CCCCC1)N1CCC(c2nc3c(nnn3Cc3c(F)cccc3Cl)c(=O)[nH]2)CC1	none
CCN(CC)C(=O)[C@H]1C[C@H](CC(=O)NCC23CC4CC(CC(C4)C2)C3)C(=O)N2CCc3c([nH]c4cc(-c5ccco5)ccc34)[C@]12C	SW480 rerep inconclusive
CN(C)c1ccc(/C=C/C=C/c2sc3ccccc3[n+]2C)cc1	HT1080-NT tox 21µM, KB-3-1 tox 10µM, HT1080 IDH1KD tx inconclusive

Source: PubChem (National Center for Advancing Translational Sciences (NCATS))
